Results from the supplement of paper PMC4022240.
± gives the standard deviation.

How the values were obtained:
Experiment in all cases: peptide microarray binding signal (635 nm), min-max normalized on array (fraction of array maximum); higher = stronger binding
Settings in all cases: peptide region: H3 5-17
[1] = target: T1, HaloTag-ATRX ADD domain (163-292)
T1 chain: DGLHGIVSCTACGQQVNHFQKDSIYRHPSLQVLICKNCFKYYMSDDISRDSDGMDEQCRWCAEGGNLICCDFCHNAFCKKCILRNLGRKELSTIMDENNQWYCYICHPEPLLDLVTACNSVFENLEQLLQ
Summary of the method: (§1)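 Arrays carried histone 13-mer peptide–cellulose conjugates printed in triplicate on nitrocellulose alongside a Cy3 tracer. After overnight blocking at 4°C, they were incubated for 1 h at 4°C with biotin-labelled HaloTag reader fusions (10 nM to 1 μM) plus streptavidin-Alexa Fluor 647, or with rabbit histone antibodies (1:10,000 to 1:2,000) plus anti-rabbit Alexa 647. Scanning on an Axon GenePix 4000B used 635 nm for signal and 532 nm for misprints. The binding signal reported is each triplicate's mean spot intensity after per-library min-max scaling.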

[2] = target: HaloTag-ING2 PHD (mouse Ing2 200-280)
Summary of the method: as §1

[3] = target: anti-H3K4me3 antibody ab8580
Summary of the method: as §1

[4] = target: anti-H3K9me3 antibody ab8898
Summary of the method: as §1

[5] = peptide modifications: H3K9me1 H3T11ph, binder concentration: 1:2,000 dilution
[6] = peptide modifications: H3K9me1 H3T11ph, binder concentration: 1:10,000 dilution
[7] = peptide modifications: H3K9ac H3K14me3, binder concentration: 1:2,000 dilution
[8] = peptide modifications: H3K9ac H3K14me3, binder concentration: 1:10,000 dilution
[9] = peptide modifications: H3K9me2 H3T11ph, binder concentration: 1:2,000 dilution
[10] = peptide modifications: H3K9me2 H3T11ph, binder concentration: 1:10,000 dilution
[11] = peptide modifications: H3K9ac, binder concentration: 1:2,000 dilution
[12] = peptide modifications: H3K9ac, binder concentration: 1:10,000 dilution
[13] = peptide modifications: H3K9me1 H3K14me3, binder concentration: 1:2,000 dilution
[14] = peptide modifications: H3K9me1 H3K14me3, binder concentration: 1:10,000 dilution

QTARKSTGGKAPR [H3 5-17 Q T A R Kme S Tph G G K A P R]
peptide microarray binding signal ([1]; peptide modifications: H3K9me1 H3T11ph, binder concentration: 50 nM): 0.00179 ± 4.4e-05 | peptide microarray binding signal ([1]; peptide modifications: H3K9me1 H3T11ph, binder concentration: 500 nM): 0.003 ± 0.00011 | peptide microarray binding signal ([2]; peptide modifications: H3K9me1 H3T11ph, binder concentration: 10 nM): 0.002208 ± 2.2e-05 | peptide microarray binding signal ([2]; peptide modifications: H3K9me1 H3T11ph, binder concentration: 100 nM): 0.00524 ± 0.00071 | peptide microarray binding signal [3, 5]: 0.000396 ± 4.2e-05 | peptide microarray binding signal [3, 6]: 0.000285 ± 3.1e-06 | peptide microarray binding signal [4, 5]: 0.00856 ± 0.0022 | peptide microarray binding signal [4, 6]: 0.00208 ± 5.1e-05

QTARKSTGGKAPR [H3 5-17 Q T A R Kac S T G G Kme3 A P R]
peptide microarray binding signal ([1]; peptide modifications: H3K9ac H3K14me3, binder concentration: 50 nM): 0.00755 ± 0.00045 | peptide microarray binding signal ([1]; peptide modifications: H3K9ac H3K14me3, binder concentration: 500 nM): 0.0117 ± 0.00052 | peptide microarray binding signal ([2]; peptide modifications: H3K9ac H3K14me3, binder concentration: 10 nM): 0.00758 ± 0.00031 | peptide microarray binding signal ([2]; peptide modifications: H3K9ac H3K14me3, binder concentration: 100 nM): 0.00957 ± 0.00088 | peptide microarray binding signal [3, 7]: 0.0161 ± 0.0026 | peptide microarray binding signal [3, 8]: 0.0127 ± 0.0015 | peptide microarray binding signal [4, 7]: 0.0416 ± 0.0084 | peptide microarray binding signal [4, 8]: 0.0649 ± 0.082

QTARKSTGGKAPR [H3 5-17 Q T A R Kme2 S Tph G G K A P R]
peptide microarray binding signal ([1]; peptide modifications: H3K9me2 H3T11ph, binder concentration: 50 nM): 0.00201 ± 3.7e-05 | peptide microarray binding signal ([1]; peptide modifications: H3K9me2 H3T11ph, binder concentration: 500 nM): 0.00319 ± 6.5e-05 | peptide microarray binding signal ([2]; peptide modifications: H3K9me2 H3T11ph, binder concentration: 10 nM): 0.0031 ± 7.8e-05 | peptide microarray binding signal ([2]; peptide modifications: H3K9me2 H3T11ph, binder concentration: 100 nM): 0.0022 ± 3.7e-05 | peptide microarray binding signal [3, 9]: 0.000396 ± 7e-06 | peptide microarray binding signal [3, 10]: 0.000799 ± 8.3e-06 | peptide microarray binding signal [4, 9]: 0.0382 ± 0.01 | peptide microarray binding signal [4, 10]: 0.0291 ± 0.0025

QTARKSTGGKAPR [H3 5-17 Q T A R Kac S T G G K A P R]
peptide microarray binding signal ([1]; peptide modifications: H3K9ac, binder concentration: 50 nM): 0.00263 ± 0.00033 | peptide microarray binding signal ([1]; peptide modifications: H3K9ac, binder concentration: 500 nM): 0.00271 ± 0.00021 | peptide microarray binding signal ([2]; peptide modifications: H3K9ac, binder concentration: 10 nM): 0.00352 ± 5e-05 | peptide microarray binding signal ([2]; peptide modifications: H3K9ac, binder concentration: 100 nM): 0.002055 ± 2e-05 | peptide microarray binding signal [3, 11]: 0.00123 ± 0.0001 | peptide microarray binding signal [3, 12]: 0.00245 ± 0.00036 | peptide microarray binding signal [4, 11]: 0.0011 ± 6.7e-05 | peptide microarray binding signal [4, 12]: 0.00167 ± 7.4e-05

QTARKSTGGKAPR [H3 5-17 Q T A R Kme S T G G Kme3 A P R]
peptide microarray binding signal ([1]; peptide modifications: H3K9me1 H3K14me3, binder concentration: 50 nM): 0.00611 ± 0.00085 | peptide microarray binding signal ([1]; peptide modifications: H3K9me1 H3K14me3, binder concentration: 500 nM): 0.011 ± 0.0017 | peptide microarray binding signal ([2]; peptide modifications: H3K9me1 H3K14me3, binder concentration: 10 nM): 0.018 ± 0.003 | peptide microarray binding signal ([2]; peptide modifications: H3K9me1 H3K14me3, binder concentration: 100 nM): 0.00935 ± 0.0036 | peptide microarray binding signal [3, 13]: 0.0233 ± 0.01 | peptide microarray binding signal [3, 14]: 0.0338 ± 0.015 | peptide microarray binding signal [4, 13]: 0.0215 ± 0.0054 | peptide microarray binding signal [4, 14]: 0.016 ± 0.0043
